Only some compounds are listed: those with a hit (about 0.44% of all), similar ones and a draw of the others.
Rango release inh – prevents RanGTP from dissociating the Rango-importin beta complex | 340,000 tested, 0.071% active | AID 540253 | Biochemical FRET Rango-importin beta, RanGTP-induced dissociation | Potency, µM (top dose mostly 46.1 µM) | O95149+P62826; calls by dose curve; note: nearly all actives have a fitted effect of over 45% in size
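Quantitative HTS using a FRET biosensor: 0.1 uM Rango, 0.25 uM importin beta, 0.6 uM Ran, 2 mM GTP, 0.2 uM RCC1 final, PBS with DTT, Tween-20 and BSA. Post-read taken 45 min after Ran addition.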
Rango complex inh – Rango-importin beta binding inhibition; Potency, µM (titrated, usually from 92.2 µM); Q14974; 340,000 tested, 0.031% active; Rango CFP/YFP FRET sensor + importin beta, 45 min; calls by dose curve; note: nearly all actives have a fitted effect of over 15% in size
Target sequence (Q14974 whole entry, looked up): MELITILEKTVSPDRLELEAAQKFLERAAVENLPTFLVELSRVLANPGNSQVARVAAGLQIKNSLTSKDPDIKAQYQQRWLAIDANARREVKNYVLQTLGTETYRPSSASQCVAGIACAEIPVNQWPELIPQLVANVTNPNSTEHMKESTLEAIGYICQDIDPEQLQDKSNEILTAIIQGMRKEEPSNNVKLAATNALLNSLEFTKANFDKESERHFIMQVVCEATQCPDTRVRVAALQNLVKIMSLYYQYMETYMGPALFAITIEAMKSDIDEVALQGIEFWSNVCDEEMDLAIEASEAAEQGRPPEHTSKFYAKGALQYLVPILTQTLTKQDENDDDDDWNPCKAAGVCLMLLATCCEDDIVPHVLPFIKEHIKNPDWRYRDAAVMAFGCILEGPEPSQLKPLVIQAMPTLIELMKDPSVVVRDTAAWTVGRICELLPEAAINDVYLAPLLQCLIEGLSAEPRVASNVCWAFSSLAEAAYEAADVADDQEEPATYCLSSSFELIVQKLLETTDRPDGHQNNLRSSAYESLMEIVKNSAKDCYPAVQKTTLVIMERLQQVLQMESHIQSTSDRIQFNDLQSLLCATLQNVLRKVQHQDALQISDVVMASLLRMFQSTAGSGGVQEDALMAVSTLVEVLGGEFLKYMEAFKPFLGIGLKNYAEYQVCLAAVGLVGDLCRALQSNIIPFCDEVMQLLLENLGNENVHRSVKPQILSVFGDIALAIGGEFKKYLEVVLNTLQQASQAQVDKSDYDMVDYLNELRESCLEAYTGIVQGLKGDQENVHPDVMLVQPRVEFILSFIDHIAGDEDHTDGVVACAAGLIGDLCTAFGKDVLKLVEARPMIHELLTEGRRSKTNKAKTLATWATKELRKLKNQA
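FRET biosensor Rango (snurportin 1 IBB between N-terminal EYFP and C-terminal Cerulean), 50 nM in PBS/1 mM DTT/0.02% Tween-20/0.1% BSA, preincubated 5 min RT with compound; 0.125 microM importin beta added, 45 min RT, CFP/YFP FRET ratio read.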
BCR signal inh – inhibitors of chronic active B-cell receptor signaling | Potency, µM (highest dose often 46.1 µM), actives largely listed as inhibitors | 340,000 tested, 0.05% active | AID 493014 | ABC-DLBCL IkBa-CBG/CBR reporter, luminescence ratio, 4 h; active = well fitted inhibition curve with a large enough effect in the signal ratio, with a control signal flat, not every such curve was filed as active; inconclusive = small, poorly fitted or top-dose-only effect, or effect the other way, or a change in a side signal; the % refers to the signal ratio
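Doxycycline induced both beetle luciferases in TMD8 lymphoma cells; IKK-driven degradation limits the IkappaBalpha-fused green signal, while red luminescence normalises for cell number and nonspecific effects. Compounds tested up to 46 uM, 4 hrs.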
LMNA splice mod – modulators of lamin A splicing; HeLa LMNA splicing GFP/RFP minigene ratio, 48 h; Potency, µM (doses to about 46.1 µM), hits mostly inhibitors; 200,000 tested, 0.01% active; AID 1487; active = well fitted inhibition curve with a large enough effect in the signal ratio, with a control signal flat, not every such curve was filed as active; inconclusive = small, poorly fitted or top-dose-only effect, or effect the other way, or a change in a side signal; the % refers to the signal ratio
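S3 HeLa stable clones carrying a lamin A-EGFP splicing minigene plus DsRed2 were seeded at 600 cells/well in Opti-MEM with 2% FBS, pin-dosed and incubated 48 h at 37°C. Acumen cytometry (488 nm) gave the GFP/RFP total-intensity ratio.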
Tb PFK inh – T. brucei PFK enzyme inhibition. 330,000 tested, 0.17% active. Potency, µM (highest dose often 57.5 µM), hits mostly inhibitors. T. brucei PFK, ADP-Glo luminescence. O15648; note: nearly all actives have a fitted effect of over 60% in size
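1.25 nM PFK with 0.5 mM F6P and 0.1 mM ATP in 0.1 M TEA pH 8.0, 5 mM MgCl2, incubated 45 min at room temperature; ADP measured by ADP-Glo luminescence; compounds titrated up to 57 uM.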
Luc counter – counter-screen: inhibitors of Kinase-Glo firefly luciferase | Q27757 | Kinase-Glo luciferase, ATP luminescence, 8 min | Potency, µM (top dose mostly 38.3 µM), actives largely listed as inhibitors | 200,000 tested, 0.28% active | AID 1379; note: nearly all actives have a fitted effect of over 60% in size
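Compounds were added to a substrate mix at pH 7.2 (50 mM imidazole, 10 uM ATP, within the enzyme's linear range), followed by Kinase-Glo detection reagent; luminescence was measured after 8 minutes at ambient temperature.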
Large screens that a line does not name were inactive. Unless noted, calls come from the whole dose curve; as a rule, active = well fitted curve in the direction sought with a large enough effect; inconclusive = small, poorly fitted or top-dose-only effect, or another doubt; inactive = no such curve, though single readings can be large; an effect the other way counts as inactive or inconclusive.

O=C(CSC1=NCCS1)Nc1ccc(F)cc1	BCR signal inh inconclusive
COc1ccc(-c2ccc(-c3noc(C(C)C)n3)c(OC)n2)cc1	Rango release inh 0.0082µM, Rango complex inh inconclusive, BCR signal inh inconclusive, LMNA splice mod inconclusive
COc1ccc(C(=O)N/C(=C/c2ccc(Cl)cc2)C(=O)NCc2ccncc2)cc1	none (no result: LMNA splice mod, Luc counter)
N/C(=N\OCc1ccc([N+](=O)[O-])cc1)c1ccccn1	BCR signal inh inconclusive, Luc counter 10µM (no result: LMNA splice mod)
Cc1cc(=O)oc2c3c(cc(OCC(=O)NC(C)C)c12)OC(C)(C)CC3	BCR signal inh inconclusive (no result: LMNA splice mod, Luc counter)
COc1ccc(C=O)cc1OS(=O)(=O)c1ccc(NC(C)=O)cc1	BCR signal inh 18.4µM
Cc1ccc(C)n1Cc1ccc(C(=O)O)cc1	Rango complex inh inconclusive, Tb PFK inh 6.75µM
CCc1nc(-c2ccc(-c3ccc(OC)cc3)nc2OC)no1	Rango release inh inconclusive, LMNA splice mod inconclusive
Cc1ccc(N/N=C(\Cc2nc3ccccc3[nH]2)c2ccccc2)cc1	Rango release inh inconclusive, Rango complex inh inconclusive, BCR signal inh 23.1µM, LMNA splice mod inconclusive
COc1ccc(C(=O)O/N=C(/c2ccccc2)c2ccncc2)cc1	BCR signal inh inconclusive (no result: LMNA splice mod)
Cc1ccccc1OCC(=O)N/N=C/c1ccc([N+](=O)[O-])o1	Rango release inh 16.4µM, Rango complex inh inconclusive, BCR signal inh inconclusive
Cc1ccc(/C(N)=N/OC(=O)c2cccc(F)c2)cc1	none (no result: Luc counter)
N/C(=N\OC(=O)c1ccc(Cl)cc1Cl)c1ccccc1	BCR signal inh inconclusive, Luc counter 11.2µM
COc1ccc(OC)c(NC(=O)Nc2ccc(O)c3ccccc23)c1	none (no result: BCR signal inh, LMNA splice mod, Tb PFK inh, Luc counter)
Cc1cc(O)c(C=O)c2c1C(=O)Oc1c(CO)c(O)c3c(c1O2)C(O)OC3=O (stereo not drawn)	Rango complex inh inconclusive, Tb PFK inh 23.9µM (no result: LMNA splice mod, Luc counter)
Cc1cc(O)c(CN(C)C)c2c1C(=O)/C(=C/c1ccco1)O2	Rango release inh 25.9µM, Rango complex inh inconclusive (no result: LMNA splice mod, Luc counter)
O=c1c(O[C@@H]2O[C@H](CO)[C@H](O)[C@H](O)[C@H]2O)c(-c2ccc(O)c(O)c2)oc2cc(O)cc(O)c12	LMNA splice mod inconclusive, Tb PFK inh 6.75µM (no result: Rango release inh, Rango complex inh, Luc counter)
Oc1cc(O)cc(/C=C/c2ccc(O)c(O)c2)c1	LMNA splice mod inconclusive, Tb PFK inh 8.49µM, Luc counter inconclusive
O=C(CCn1cnc(-c2ccccc2)c1-c1ccccc1)N/N=C/c1ccc(O)cc1	LMNA splice mod inconclusive
COc1ccc(CNC(=O)C2CCN(c3nccs3)CC2)cc1	none
COc1cccc2sc3cc(NCc4ccc5c(c4)OCO5)ccc3c(=O)c12	Rango release inh 20.6µM, Rango complex inh inconclusive, BCR signal inh inconclusive (no result: LMNA splice mod, Luc counter)
N/C(=N\OC(=O)c1cccc(F)c1)c1ccccc1	Luc counter 11.2µM
CC(C(=O)O/N=C(\N)c1ccccn1)c1ccc([N+](=O)[O-])cc1 (stereo not drawn)	BCR signal inh inconclusive, Tb PFK inh inconclusive (no result: LMNA splice mod, Luc counter)
COc1ccc(C(C)=O)c(O)c1	none (no result: Rango release inh, Rango complex inh, BCR signal inh, LMNA splice mod, Tb PFK inh)
O=C(N/N=C/c1ccc([N+](=O)[O-])o1)c1cc(-c2ccncc2)nc2ccccc12	none
C/C(=N/OC(=O)c1ccc(C)cc1)c1cccs1	Tb PFK inh inconclusive, Luc counter 12.6µM
COc1ccc(OCCOC(=O)CN2C(=O)NC3(CCCC3)C2=O)cc1	none (no result: LMNA splice mod, Luc counter)
CCCCC[C@H](O)C/C=C1/C(=O)C=C[C@@H]1C/C=C\CCCC(=O)O	none (no result: Rango release inh, Rango complex inh, BCR signal inh, LMNA splice mod, Tb PFK inh)
O=c1c(O[C@@H]2O[C@H](CO)[C@@H](O)[C@H](O)[C@H]2O)c(-c2ccc(O)c(O)c2)oc2cc(O)cc(O)c12	Tb PFK inh inconclusive (no result: Rango release inh, Rango complex inh, LMNA splice mod, Luc counter)
COc1ccc(/C=N/NC(=O)CCn2cnc(-c3ccccc3)c2-c2ccccc2)cc1	BCR signal inh 23.1µM, LMNA splice mod inconclusive
CCCSC1=C(C#N)C(c2cccs2)CC(=O)N1 (stereo not drawn)	none (no result: LMNA splice mod, Luc counter)
COCc1cc(C)nc(SCC(=O)Oc2ccc(Cl)cc2)c1C#N	Rango release inh 9.2µM, Rango complex inh inconclusive, BCR signal inh inconclusive, LMNA splice mod inconclusive
CCCCC[C@H](O)/C=C/[C@H]1C=CC(=O)[C@@H]1C/C=C\CCCC(=O)O	BCR signal inh inconclusive, LMNA splice mod inconclusive, Tb PFK inh 30.1µM (no result: Rango release inh, Rango complex inh)
CCN(C(=O)COC(=O)C1CCN(S(=O)(=O)c2ccc3c(c2)OCCO3)CC1)C1CCS(=O)(=O)C1 (stereo not drawn)	none (no result: LMNA splice mod, Luc counter)
O=C(N/N=C/c1ccc([N+](=O)[O-])o1)c1cc(-c2ccc(-c3ccccc3)cc2)nc2ccccc12	BCR signal inh inconclusive, Luc counter 11.2µM (no result: LMNA splice mod)
COc1cc(-c2ccc(NC(=O)NC3CC3)c(OC)c2)ccc1NC(=O)NC1CC1	BCR signal inh inconclusive, LMNA splice mod inconclusive (no result: Rango release inh, Rango complex inh, Luc counter)
CC(=O)Nc1ccc(NC(=O)Nc2cccc3ccccc23)cc1	BCR signal inh inconclusive (no result: LMNA splice mod, Luc counter)
COCCNC(=O)CC(=O)N/N=C/c1ccc(C(=O)OC)cc1	none
Cc1cccc(/C(N)=N/OC(=O)c2ccc3c(c2)OCO3)c1	BCR signal inh inconclusive, Luc counter 10µM
CCNC(=O)c1sc(-c2ccccc2)nc1C	BCR signal inh inconclusive
Nc1ncnc2c1ncn2[C@@H]1O[C@H](COP(=O)(O)OP(=O)(O)OP(=O)(O)OP(=O)(O)OC[C@@H]2O[C@H](n3cnc4c(N)ncnc43)[C@@H](O)[C@@H]2O)[C@H](O)[C@H]1O	LMNA splice mod inconclusive, Luc counter 4.47µM (no result: Rango release inh, Rango complex inh, BCR signal inh, Tb PFK inh)
CCCc1cc(=O)oc2cc(OC(=O)CN3C(=O)NC4(CCCC4)C3=O)ccc12	Rango release inh 11.6µM, Rango complex inh inconclusive (no result: LMNA splice mod, Luc counter)

Screening data as filed in PubChem BioAssay.
